These results are taken from PubChem BioAssay (Tox21).

Each structure is given as a SMILES string. Several values for one entry are separate records, joined by “and”; a condition that tells them apart may be missing. Equal entries are not always repeated. Inconclusive results are not listed. Unmarked numbers belong to inactive results. Activity calls are given as the source filed them. Unless noted, calls follow the shape of the dose curve; as a rule, active = well fitted curve in the direction sought with a large enough effect in the repeat runs; inconclusive = weak or mixed curves; inactive = no such curve, though single readings can be large; an effect the other way counts as inactive or inconclusive.

Assay [1] can be described thus: qHTS assay to identify small molecule antagonists of the thyroid receptor (TR) signaling pathway (AID 743065). Also: nearly all actives have a fitted effect of over 55% in size. Also: potency is read from the fitted curve at half-maximal effect. A digest of the protocol:
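Antagonism measured as loss of luciferase signal in GH3 cells stably carrying a TRE-luciferase reporter, co-treated with compound and T3 (1 nM final) for 23.5 h at 37 C. Viability was read in the same well by CellTiter-Fluor.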
For orientation: qHTS replaces the single test concentration by a dilution series.

The subject of assay [2] is thyroid hormone receptor (rat, GH3 cells). The assay can be described thus: qHTS assay to identify small molecule agonists of the thyroid receptor (TR) signaling pathway (AID 743066; calls by dose curve).
The nature of assay [3]: qHTS assay to identify small molecule antagonists of the estrogen receptor alpha (ER-alpha) signaling pathway - cell viability counter screen (AID 743074; calls by dose curve;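 also: HEK293 cells carrying ER-alpha-UAS-bla reporter stimulated with 17beta-estradiol; nearly all actives have a fitted effect of over 45% in size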).
For assay [4], the target named is Estrogen receptor (Homo sapiens) (UniProt P03372). As to the kind of experiment: qHTS assay to identify small molecule agonists of the estrogen receptor alpha (ER-alpha) signaling pathway (AID 743075; calls by dose curve;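 also: HEK293 GripTite cells with ER-alpha and UAS-driven beta-lactamase reporter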).
Chain of Estrogen receptor (Homo sapiens) (P03372 whole entry, looked up): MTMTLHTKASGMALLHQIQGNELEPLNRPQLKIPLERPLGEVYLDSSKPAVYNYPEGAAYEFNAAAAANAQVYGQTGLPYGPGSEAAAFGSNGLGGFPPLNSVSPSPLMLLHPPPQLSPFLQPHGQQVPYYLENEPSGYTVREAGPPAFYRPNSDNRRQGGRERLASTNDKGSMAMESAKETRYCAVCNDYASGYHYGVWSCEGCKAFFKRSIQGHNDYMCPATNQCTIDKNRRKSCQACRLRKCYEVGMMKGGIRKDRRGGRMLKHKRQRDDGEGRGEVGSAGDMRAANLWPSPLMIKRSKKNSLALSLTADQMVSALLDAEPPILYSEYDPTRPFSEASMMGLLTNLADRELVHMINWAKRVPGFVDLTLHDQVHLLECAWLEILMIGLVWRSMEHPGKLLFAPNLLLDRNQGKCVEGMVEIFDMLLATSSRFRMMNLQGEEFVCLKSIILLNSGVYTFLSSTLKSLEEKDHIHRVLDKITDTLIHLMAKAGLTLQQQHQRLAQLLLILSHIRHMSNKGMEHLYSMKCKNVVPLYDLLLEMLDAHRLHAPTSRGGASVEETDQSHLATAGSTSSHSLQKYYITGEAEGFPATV
Assay [5] has the same target. As to the kind of experiment: qHTS assay to identify small molecule agonists of the estrogen receptor alpha (ER-alpha) signaling pathway using the BG1 cell line (AID 743079). Also: nearly all actives have a fitted effect of over 20% in size. Also: potency is read from the fitted curve at half-maximal effect. The following applies: BG1Luc4E2 cells, ERE-luciferase agonist, 22 h.
The nature of assay [6]: qHTS assay to identify small molecule antagonists of the estrogen receptor alpha (ER-alpha) signaling pathway using the BG1 cell line (AID 743080; calls by dose curve;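 also: BG1 cells stimulated with 17beta-estradiol alongside compound; nearly all actives have a fitted effect of over 25% in size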). A digest of the protocol: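 Quantitative HTS on the Tox21 10K library: BG1 cells with endogenous ER-alpha and ERE-luciferase reporter, 17beta-estradiol stimulation, 21.5 h compound exposure, luminescence endpoint with parallel fluorescence cytotoxicity counter-read.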

Assay [7] in a line: qHTS assay to identify small molecule antagonists of the estrogen receptor alpha (ER-alpha) signaling pathway using the BG1 cell line - cell viability counter screen (AID 743081).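 Also: compound given together with 17beta-estradiol as the ER stimulus; nearly all actives have a fitted effect of over 45% in size.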
For another assay, the target named is Aromatase (Homo sapiens) (UniProt P11511). The assay can be described thus: qHTS assay to identify aromatase inhibitors (AID 743083). Also: nearly all actives have a fitted effect of over 55% in size.
Chain of Aromatase (Homo sapiens) (P11511 whole entry, looked up): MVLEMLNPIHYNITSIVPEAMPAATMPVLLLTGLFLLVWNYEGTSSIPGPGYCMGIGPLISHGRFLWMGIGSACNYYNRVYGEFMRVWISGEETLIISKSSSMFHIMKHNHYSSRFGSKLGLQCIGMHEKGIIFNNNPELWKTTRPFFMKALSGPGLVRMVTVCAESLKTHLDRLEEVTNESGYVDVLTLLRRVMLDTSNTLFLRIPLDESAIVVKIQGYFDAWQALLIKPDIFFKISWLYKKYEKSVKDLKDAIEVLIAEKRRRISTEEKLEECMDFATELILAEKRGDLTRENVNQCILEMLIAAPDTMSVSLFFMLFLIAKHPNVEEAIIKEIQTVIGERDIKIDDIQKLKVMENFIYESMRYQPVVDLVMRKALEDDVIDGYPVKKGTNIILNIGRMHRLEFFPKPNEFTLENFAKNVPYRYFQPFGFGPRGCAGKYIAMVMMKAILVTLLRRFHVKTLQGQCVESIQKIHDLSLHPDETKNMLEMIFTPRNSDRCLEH
Assay [8] can be described thus: qHTS assay to identify aromatase inhibitors - cell viability counter screen (AID 743084).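 Also: cells stimulated with testosterone during compound exposure; nearly all actives have a fitted effect of over 55% in size.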
% is scaled to controls: 0 for no effect and ±100 for the full control effect.

As for `Cc1nnc2n1-c1sc(CCC(=O)N3CCOCC3)cc1C(c1ccccc1Cl)=NC2`, the Potency entry (in assay [1]; in [2]; in assay [4]; in assay [6]; in assay [7]; in the assay with Aromatase (Homo sapiens)) was “inactive” throughout. The Potency result in assay [8] was “inactive”. Moreover, the outcome in assay [3] was inactive. Besides, the activation in assay [5] (at 70.3 µM (top of the series)) is -7.93% and -17.7%.
Turning to `OCCSCSCCO`, the Potency result (in [1]; in assay [2]; in assay [4]; in [6]; in [7]; in the assay with Aromatase (Homo sapiens)) was “inactive” in each case. Moreover, the Potency result in assay [8] is “inactive”. Further, the compound was called inactive in assay [3]. In assay [5] (at 70.3 µM (top of the series)), the activation is -2.71%.
On to `CCN(CC)c1nc(C)cc(OP(=S)(OC)OC)n1`, for which the Potency in assay [1] was 61.1 µM (active). The Potency entry in [2], in assay [4], in [6], in [7] and in [8] was “inactive” throughout. Moreover, the result in assay [3] was inactive. Besides, in [5] (at 70.3 µM (top of the series)), the activation was 4.15%.
Turning to `[O]=[Cd]`, the Potency result (in assay [1]; in assay [2]; in assay [4]; in assay [6]; in assay [7]; with Aromatase (Homo sapiens)) was “inactive” in each case. Further, the Potency result in assay [8] is “inactive”. The outcome in assay [3] was inactive. Besides, the activation in assay [5] (at 70.3 µM (top of the series)) was -13.8% and 18.3%.
As to `COc1ncc(F)c2nc(S(=O)(=O)Nc3c(F)cccc3F)nn12`, the Potency entry (in assay [1]; in assay [2]; in [4]; in assay [6]; in assay [7]; in the assay with Aromatase (Homo sapiens)) was “inactive” each time. Also, the Potency entry in assay [8] is “inactive”. In addition, in assay [3], the outcome was inactive. In addition, the activation in [5] (at 70.3 µM (top of the series)) is -3.47%.
Turning to `OC(Cn1cncn1)(c1ccc(F)cc1)c1ccccc1F` (configuration not stated), the Potency result in assay [1], in assay [2], in [4], in [6], in assay [7] and in assay [8] was “inactive” each time. The compound was called inactive in [3]. Besides, the activation in assay [5] (at 70.3 µM (top of the series)) is -1%.
In the case of `O=C(Cc1ccccc1)OCc1ccccc1`, the Potency entry (in assay [1]; in assay [2]; in [4]; in [6]; in [7]; in the assay with Aromatase (Homo sapiens)) was “inactive” each time. The Potency result in assay [8] was “inactive”. In [3], the call was inactive. The activation in assay [5] (at 95 µM (top of the series)) is 2.04%.
As to `O=C(Nc1ccccc1)c1ccccc1I`, the Potency entry in assay [1], in assay [2], in assay [4], in assay [6], in assay [7] and in assay [8] was “inactive” each time. Further, in assay [3], the compound was classed as inactive. Besides, the activation in assay [5] (at 70.3 µM (top of the series)) was 0.753%.
On to `Oc1c(Cl)cccc1Cl`, for which the Potency result (in assay [1]; in [2]; in [4]; in assay [6]; in [7]; in the assay with Aromatase (Homo sapiens)) was “inactive” in each case. The Potency result in assay [8] is “inactive”. Also, in assay [3], the compound was classed as inactive. For the same compound, the activation in [5] (at 70.3 µM (top of the series)) is 20.4%.
As to `CCCCOC(=O)[C@@H](C)Oc1ccc(Oc2ccc(C#N)cc2F)cc1`, the Potency entry (in assay [1]; in assay [2]; in [4]; in assay [6]; in assay [7]; in the assay with Aromatase (Homo sapiens)) was “inactive” each time. In addition, in assay [8], the Potency result was “inactive”. Further, the outcome in [3] was inactive. Moreover, in [5] (at 70.3 µM (top of the series)), the activation was -4.38%.
As for `CCOP(=S)(OCC)Oc1nc(Cl)n(C(C)C)n1`, the Potency result (in assay [1]; in [2]; in assay [4]; in [6]; in [7]; in the assay with Aromatase (Homo sapiens)) was “inactive” throughout. For the same compound, in assay [8], the Potency result is “inactive”. Besides, in assay [3], the result was inactive. In assay [5] (at 70.3 µM (top of the series)), the activation is 5.59%.
As for `CCN(CC)C(C)C(=O)c1ccccc1` (configuration not stated), the Potency result (in [1]; in assay [2]; in assay [4]; in assay [6]; in assay [7]; in the assay with Aromatase (Homo sapiens)) was “inactive” each time. In addition, the Potency result in assay [8] was “inactive”. Also, the call in [3] was inactive. The activation in assay [5] (at 70.3 µM (top of the series)) is 0.375%.
Take `O=[N+]([O-])c1ccc2c3c(cccc13)CC2`: the Potency entry (in [1]; in assay [2]; in [4]; in [6]; in [7]; with Aromatase (Homo sapiens)) was “inactive” in each case. Also, in assay [8], the Potency entry was “inactive”. Besides, the call in assay [3] was inactive. Moreover, the activation in [5] (at 70.3 µM (top of the series)) is -4.67%.
`BrCCCCCCBr`: the Potency result (in assay [1]; in assay [2]; in assay [4]; in [6]; in assay [7]; with Aromatase (Homo sapiens)) was “inactive” in each case. Moreover, the Potency result in assay [8] was “inactive”. The result in assay [3] was inactive. The activation in assay [5] (at 70.3 µM (top of the series)) is -3.68%.
`COc1cc(OC)nc(NC(=O)NS(=O)(=O)c2ncccc2C(=O)N(C)C)n1`: the Potency result (in [1]; in assay [2]; in [4]; in assay [6]; in [7]; with Aromatase (Homo sapiens)) was “inactive” each time. Moreover, the Potency entry in assay [8] was “inactive”. In [3], the compound was called inactive. Besides, the activation in assay [5] (at 70.3 µM (top of the series)) is 9.83%.
On to `COC(=O)c1ccccc1S(=O)(=O)NC(=O)Nc1nc(C)cc(C)n1`, for which the Potency entry (in assay [1]; in assay [2]; in [7]; with Aromatase (Homo sapiens); in assay [8]) was “inactive” throughout. Further, the outcome in assay [3] was inactive.
With `CN1C[C@@H](NS(=O)(=O)N(C)C)C[C@@H]2c3cccc4c3c(cn4C)C[C@H]21`, the Potency entry in assay [1], in assay [2] and in assay [7] was “inactive” throughout. Also, the compound was called inactive in [3].
For `CC(C=O)Cc1ccc2c(c1)OCO2` (configuration not stated), the Potency result (in assay [1]; in [2]; in assay [7]; with Aromatase (Homo sapiens)) was “inactive” each time. The result in assay [3] was inactive.
Regarding `CNC(=O)Oc1ccc(N(C)C)c(C)c1`, the Potency result (in assay [1]; in assay [2]; in assay [4]; in assay [6]; in assay [7]; in the assay with Aromatase (Homo sapiens)) was “inactive” each time. For the same compound, the Potency entry in [8] was “inactive”. Moreover, in [3], the result was inactive.
Take `Nc1n[nH]c(N)n1`: the Potency entry (in assay [1]; in assay [2]; in assay [7]; with Aromatase (Homo sapiens); in assay [8]) was “inactive” each time. Moreover, the call in [3] was inactive.
Turning to `ClCCOCOCCCl`, the Potency entry (in assay [1]; in [2]; in [7]; with Aromatase (Homo sapiens); in assay [8]) was “inactive” each time. Moreover, the result in assay [3] was inactive.
In the case of `COC(=O)COc1ccc(Cl)cc1Cl`, the Potency entry in assay [1], in assay [2] and in [7] was “inactive” in each case. In addition, in [3], the compound was classed as inactive.
Consider `C=C(C)CN(CC)c1c([N+](=O)[O-])cc(C(F)(F)F)cc1[N+](=O)[O-]`, for which the Potency result (in assay [1]; in assay [2]; in [4]; in [7]; with Aromatase (Homo sapiens); in assay [8]) was “inactive” throughout. Further, in assay [3], the outcome was inactive. Also, the activation in [5] (at 70.3 µM (top of the series)) was 11.3%.
Turning to `NC1=NC(=O)C(c2ccccc2)O1` (configuration not stated), the Potency result in [1], in [2] and in [7] was “inactive” throughout. Moreover, the outcome in assay [3] was inactive.
Consider `Cc1cc(C)nc(Nc2ccccc2)n1`, for which the Potency entry (in assay [1]; in assay [2]; in assay [4]; in assay [7]; with Aromatase (Homo sapiens); in [8]) was “inactive” in each case. Moreover, in assay [3], the result was inactive.
As for `CCOP(=S)(OCC)Oc1cc(-c2ccccc2)on1`, the Potency entry (in assay [1]; in [2]; in assay [4]; in assay [7]; with Aromatase (Homo sapiens); in assay [8]) was “inactive” in each case. Moreover, the outcome in assay [3] was inactive. For the same compound, the Potency in [5] was 68.6 µM (active).
Regarding `CC(C)(C)OC(=O)c1ncn2c1[C@@H]1CCCN1C(=O)c1c(Br)cccc1-2`, the Potency result (in assay [1]; in assay [2]; in assay [7]; with Aromatase (Homo sapiens); in assay [8]) was “inactive” in each case. Besides, the result in [3] was inactive.
As for `CN1CCC(O)(c2ccc(F)cc2)C(C(=O)c2ccc(F)cc2)C1` (configuration not stated), the Potency in [1] was 26.6 µM (active). Also, the Potency entry (in assay [2]; in assay [7]; in the assay with Aromatase (Homo sapiens); in assay [8]) was “inactive” in each case. Moreover, the call in assay [3] was inactive.
With `CCOP(=S)(Oc1cnc(C(C)(C)C)nc1)OC(C)C` (configuration not stated), the Potency in assay [1] was 61.1 µM (active). The Potency entry in [2] and in assay [7] was “inactive” throughout. Also, the compound was classed as inactive in assay [3].
In the case of `Cc1coc2c1CCC(C)C2` (configuration not stated), the Potency entry (in [1]; in [2]; in assay [4]; in [6]; in assay [7]; in the assay with Aromatase (Homo sapiens)) was “inactive” each time. In addition, the Potency entry in assay [8] was “inactive”. Moreover, the compound was called inactive in [3].
